Measurements taken from PubChem BioAssay.
For some of these results: Potency and affinity values are given separately. Activity calls are given as the source filed them. Unless noted, how the calls were made is not given here.

Legend:
[1] = antimalarial activity against Dd2 strain (AID 2302;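 active means growth inhibition above 50% at the single 2 µM test dose, taken to imply half-maximal potency below 2 µM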;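 further: 0% = DMSO untreated growth and 100% = chloroquine plus artemisinin killed control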); details: P. falciparum Dd2 in RBCs, LDH growth readout, 72 h; at 2 µM; active compounds read high
[2] = HepG2 cytotoxicity, primary screen, cytotoxicity control for P. falciparum antimalarial project, cell-based, ATP luminescence (AID 2303;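 active means inhibition above 50%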;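 further: 0% = DMSO wells and 100% = digitonin-killed cells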); details: HepG2 viability, 24-48 h, at 10 µM, active compounds read high
[3] = biological target: L-lactate dehydrogenase (Plasmodium falciparum (isolate CDC / Honduras)) (UniProt Q27743); experiment: PfLDH activity inhibition – cell lysate, 3D7 strain, counter-screen for P. falciparum growth inhibition project (AID 2304);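 further: 0% = vehicle and 100% = reference inhibitor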; details: P. falciparum 3D7 crude extract, LDH APAD/NBT absorbance; at 2 µM; active compounds read high
Chain of L-lactate dehydrogenase (Plasmodium falciparum (isolate CDC / Honduras)) (Q27743 whole entry, looked up): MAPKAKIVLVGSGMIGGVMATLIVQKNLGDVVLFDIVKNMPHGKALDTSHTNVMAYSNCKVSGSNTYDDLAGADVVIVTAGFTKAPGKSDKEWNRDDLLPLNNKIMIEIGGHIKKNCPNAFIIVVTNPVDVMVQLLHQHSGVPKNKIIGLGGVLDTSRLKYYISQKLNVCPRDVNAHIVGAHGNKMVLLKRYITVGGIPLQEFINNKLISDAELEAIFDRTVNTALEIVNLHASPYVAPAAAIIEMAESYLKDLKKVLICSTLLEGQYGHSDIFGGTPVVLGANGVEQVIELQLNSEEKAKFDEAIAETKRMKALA

[4] = inhibition of 3D7 malaria parasite growth – strain 3D7 (AID 2306);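 further: 0% = DMSO wells and 100% = chloroquine plus artemisinin control wells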; details: P. falciparum 3D7 erythrocytic growth, LDH absorbance, 72 h; at 2 µM; active compounds read high
[5] = biological target: Calcium-dependent protein kinase 1 (Plasmodium falciparum (isolate 3D7)) (UniProt P62344); experiment: PfCDPK1 kinase inhibitors, biochemical, TCAMS library (AID 1159585; cut-off not given, nearly all actives have IC50 up to about 0.98 µM;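 further: inhibitors leave more ATP so luminescence rises with inhibition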); details: recombinant PfCDPK1, Kinase-Glo ATP depletion luminescence
Chain of Calcium-dependent protein kinase 1 (Plasmodium falciparum (isolate 3D7)) (P62344 whole entry, looked up): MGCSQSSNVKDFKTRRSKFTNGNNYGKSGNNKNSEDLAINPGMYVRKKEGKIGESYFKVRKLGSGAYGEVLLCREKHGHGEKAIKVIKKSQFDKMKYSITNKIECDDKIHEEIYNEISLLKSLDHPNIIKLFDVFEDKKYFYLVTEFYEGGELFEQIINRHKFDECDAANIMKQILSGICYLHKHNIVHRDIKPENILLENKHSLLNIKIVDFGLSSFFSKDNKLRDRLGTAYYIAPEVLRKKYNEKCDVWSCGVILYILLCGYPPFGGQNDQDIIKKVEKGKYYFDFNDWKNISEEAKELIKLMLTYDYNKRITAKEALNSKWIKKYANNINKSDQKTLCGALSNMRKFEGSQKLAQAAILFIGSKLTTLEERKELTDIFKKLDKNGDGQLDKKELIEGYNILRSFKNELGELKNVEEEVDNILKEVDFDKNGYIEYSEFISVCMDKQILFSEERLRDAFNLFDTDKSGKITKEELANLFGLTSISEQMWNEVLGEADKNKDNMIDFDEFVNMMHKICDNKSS

[6] = biological target: Plasmodium falciparum protein kinase 6 (PK6, PF3D7_1337100) (UniProt Q8IDW1); experiment: PfPK6 kinase inhibitors, biochemical, TCAMS library (AID 1159586); details: recombinant PfPK6, Kinase-Glo ATP depletion luminescence
Chain of Plasmodium falciparum protein kinase 6 (PK6, PF3D7_1337100) (Q8IDW1 1-305): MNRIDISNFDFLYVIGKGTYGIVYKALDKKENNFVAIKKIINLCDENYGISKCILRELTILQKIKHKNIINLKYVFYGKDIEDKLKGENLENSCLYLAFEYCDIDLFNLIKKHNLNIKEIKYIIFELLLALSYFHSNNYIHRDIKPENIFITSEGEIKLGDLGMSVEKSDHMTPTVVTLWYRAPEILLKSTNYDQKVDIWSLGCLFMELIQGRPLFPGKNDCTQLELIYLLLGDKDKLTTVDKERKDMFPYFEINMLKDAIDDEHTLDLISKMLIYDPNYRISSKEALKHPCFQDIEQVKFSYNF

[7] = biological target: Protein kinase 7 (PK7), Plasmodium falciparum 3D7 (PF3D7_0213400) (UniProt Q7YTF7); experiment: inhibition of Plasmodium PK7 catalytic activity – biochemical, TCAMS antimalarial set, Kinase-Glo luminescence (AID 1159587); details: recombinant PfPK7, Kinase-Glo ATP depletion luminescence
Chain of Protein kinase 7 (PK7), Plasmodium falciparum 3D7 (PF3D7_0213400) (Q7YTF7 1-343): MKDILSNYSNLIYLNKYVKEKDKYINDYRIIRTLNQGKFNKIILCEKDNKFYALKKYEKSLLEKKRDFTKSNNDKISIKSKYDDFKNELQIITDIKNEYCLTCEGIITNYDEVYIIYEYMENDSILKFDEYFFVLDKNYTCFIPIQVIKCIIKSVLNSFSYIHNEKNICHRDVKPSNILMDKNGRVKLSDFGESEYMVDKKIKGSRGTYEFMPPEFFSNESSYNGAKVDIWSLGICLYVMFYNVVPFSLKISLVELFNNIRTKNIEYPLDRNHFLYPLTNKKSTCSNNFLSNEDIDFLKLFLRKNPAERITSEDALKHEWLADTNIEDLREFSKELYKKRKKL

[8] = biological target: Calcium-dependent protein kinase 4 (Plasmodium falciparum (isolate 3D7)) (UniProt Q8IBS5); experiment: PfCDPK4 kinase inhibitors, biochemical, TCAMS library (AID 1159588; cut-off not given, nearly all actives have IC50 up to about 0.91 µM); details: recombinant PfCDPK4, Kinase-Glo ATP depletion luminescence
Chain of Calcium-dependent protein kinase 4 (Plasmodium falciparum (isolate 3D7)) (Q8IBS5 whole entry, looked up): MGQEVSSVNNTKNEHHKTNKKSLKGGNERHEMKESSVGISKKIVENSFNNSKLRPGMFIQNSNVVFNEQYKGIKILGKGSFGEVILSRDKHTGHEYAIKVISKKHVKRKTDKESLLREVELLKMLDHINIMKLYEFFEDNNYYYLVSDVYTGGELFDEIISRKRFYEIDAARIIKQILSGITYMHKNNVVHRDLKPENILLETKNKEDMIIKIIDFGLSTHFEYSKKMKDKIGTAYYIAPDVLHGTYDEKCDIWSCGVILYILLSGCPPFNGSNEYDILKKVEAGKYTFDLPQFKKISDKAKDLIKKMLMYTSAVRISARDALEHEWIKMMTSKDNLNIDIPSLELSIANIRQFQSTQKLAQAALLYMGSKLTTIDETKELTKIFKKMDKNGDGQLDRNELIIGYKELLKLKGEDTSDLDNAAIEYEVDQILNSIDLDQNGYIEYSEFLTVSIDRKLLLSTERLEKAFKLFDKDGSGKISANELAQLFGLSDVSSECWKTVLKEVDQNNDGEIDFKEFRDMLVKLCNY

O=C(Nc1ccc(Cl)cc1Cl)NC1CCN(CCCCCNC(=O)[C@@H]2C[C@H]2c2ccc(Cl)c(Cl)c2)CC1
active: inhibition [2] 67% | growth inhibition [4] 100%
inactive: growth inhibition [1] 30% | inhibition [3] 0% | outcome [5] | outcome [6] | outcome [7] | outcome [8]

C[C@@H](N)C#Cc1cc2c(Nc3ccc(OCc4cccc(F)c4)c(Cl)c3)ncnc2s1
active: growth inhibition [4] 89%
inactive: growth inhibition [1] 23% | inhibition [2] 17% | inhibition [3] -5% | outcome [5] | outcome [6] | outcome [7] | outcome [8]

Cc1cccc(NC(=O)c2ccc(C(=O)NC3CCN(CC4CCCCC4)CC3)cc2)c1
active: growth inhibition [4] 95%
inactive: growth inhibition [1] 18% | inhibition [2] 14% | inhibition [3] -1% | outcome [5] | outcome [6] | outcome [7] | outcome [8]

CCC1CN2CCc3c([nH]c4ccc(OC)cc34)[C@@H]2C[C@@H]1CC1NCCc2cc(OC)c(OC)cc21 (stereo partly drawn)
active: growth inhibition [4] 100%
inactive: growth inhibition [1] 21% | inhibition [2] 17% | inhibition [3] -2% | outcome [5] | outcome [6] | outcome [7] | outcome [8]

O=S(=O)(NCCN1CCCC1)c1cccc(-c2ccc(CNCc3ccc(F)cc3)cc2)c1
active: growth inhibition [4] 104%
inactive: growth inhibition [1] 41% | inhibition [2] 38% | inhibition [3] 6% | outcome [5] | outcome [6] | outcome [7] | outcome [8]

COc1ccc(CN2CCC(N3CC(c4ccccc4)(c4ccccc4)OCC3=O)C2)c(O)c1 (stereo not drawn)
inactive: growth inhibition [1] 27% | inhibition [2] 10% | inhibition [3] 3% | outcome [5] | outcome [6] | outcome [7] | outcome [8]
active: growth inhibition [4] 96%

CCCC(=O)Nc1ccc(OCCN(Cc2ccccc2OC(F)(F)F)c2ccc(C(F)(F)F)c(C#N)c2)cc1
inactive: inhibition [2] -11% | inhibition [3] -1% | outcome [5] | outcome [6] | outcome [7] | outcome [8]
active: growth inhibition [1] 97% | growth inhibition [4] 85%

N#Cc1ccc2nc(-c3ccccc3)[nH]c2c1
active: growth inhibition [4] 95%
inactive: growth inhibition [1] 1% | inhibition [2] 7% | inhibition [3] -1% | outcome [5] | outcome [6] | outcome [7] | outcome [8]

Cc1cccc2c3c([nH]c12)C1(CCN(CCc2ccccc2)CC1)NC(C(=O)NCc1ccccc1)C3 (stereo not drawn)
active: growth inhibition [1] 52% | growth inhibition [4] 86%
inactive: inhibition [2] 10% | inhibition [3] -9% | outcome [5] | outcome [6] | outcome [7] | outcome [8]

CCOc1cc(C)ccc1N(C1CCN(CCCCNC(=O)c2ccc(-c3ccc(C(F)(F)F)cc3)cc2)CC1)S(=O)(=O)c1ccccc1
active: growth inhibition [1] 85% | growth inhibition [4] 88%
inactive: inhibition [2] 14% | inhibition [3] -4% | outcome [5] | outcome [6] | outcome [7] | outcome [8]

Cc1noc(C)c1-c1cccc(CNCc2cccc(-c3ccc(-c4nc5ccc(C(F)(F)F)cc5[nH]4)s3)c2)c1
active: growth inhibition [1] 95% | growth inhibition [4] 100%
inactive: inhibition [2] 23% | inhibition [3] 0% | outcome [5] | outcome [6] | outcome [7] | outcome [8]

CCCCCCCN1CC[C@H](NC(=O)Nc2ccnc3ccc(OC)cc23)[C@H](CO)C1
active: growth inhibition [1] 69% | growth inhibition [4] 94%
inactive: inhibition [2] 23% | inhibition [3] -3% | outcome [5] | outcome [6] | outcome [7] | outcome [8]

COc1ccc(-c2cccc(NC(=O)c3cccc(Cl)c3)c2)cc1CN1CCN(C)CC1
inactive: growth inhibition [1] 48% | inhibition [2] 27% | inhibition [3] 1% | outcome [5] | outcome [6] | outcome [7] | outcome [8]
active: growth inhibition [4] 101%

COc1cccc(CCc2nc3c(N4CCC(Cc5ccccc5)CC4)cccc3n2CC2CNCCO2)c1 (stereo not drawn)
inactive: inhibition [2] 4% | inhibition [3] 4% | outcome [5] | outcome [6] | outcome [7] | outcome [8]
active: growth inhibition [1] 96% | growth inhibition [4] 94%

Cc1cc(=O)oc2c1ccc1oc(C(O)c3ccc(Cl)cc3)c(C)c12 (stereo not drawn)
inactive: inhibition [2] -7% | inhibition [3] 1% | outcome [5] | outcome [6] | outcome [7] | outcome [8]
active: growth inhibition [1] 96% | growth inhibition [4] 95%

CCOc1cc(NC(=O)Nc2ccnc3ccccc23)cc(OC)c1
inactive: inhibition [2] -7% | inhibition [3] 3% | outcome [5] | outcome [6] | outcome [7] | outcome [8]
active: growth inhibition [1] 73% | growth inhibition [4] 98%

C[C@H](Cc1ccc(C(=O)OCCOC(=O)c2ccc(C[C@@H](C)NC[C@H](O)c3cccc(C(F)(F)F)c3)cc2)cc1)NC[C@H](O)c1cccc(C(F)(F)F)c1
active: growth inhibition [1] 86% | growth inhibition [4] 98%
inactive: inhibition [2] 10% | inhibition [3] -4% | outcome [5] | outcome [6] | outcome [7] | outcome [8]

CN1CC[C@@H](Oc2cc(CNC(=O)c3ccc(-c4ccc(Cl)cc4)s3)ccc2C(F)(F)F)C1
active: growth inhibition [1] 64% | growth inhibition [4] 93%
inactive: inhibition [2] 40% | inhibition [3] 2% | outcome [5] | outcome [6] | outcome [7] | outcome [8]

COc1ccc2nccc([C@@H](O)CN3CCC(NC(=O)/C=C/c4cccc(C)c4)CC3)c2c1
inactive: growth inhibition [1] 28% | inhibition [2] 16% | inhibition [3] -2% | outcome [5] | outcome [6] | outcome [7] | outcome [8]
active: growth inhibition [4] 84%

NC(N)=NCCCN(Cc1ccccc1)c1ccccc1
active: growth inhibition [1] 97% | growth inhibition [4] 100%
inactive: inhibition [2] -13% | inhibition [3] -3% | outcome [5] | outcome [6] | outcome [7] | outcome [8]

COc1ccccc1CCNc1nc(C)cc(NCCC(=O)NCCOc2ccccc2)n1
active: growth inhibition [4] 85%
inactive: growth inhibition [1] 14% | inhibition [2] 11% | inhibition [3] -3% | outcome [5] | outcome [6] | outcome [7] | outcome [8]

COc1cccc2cc(C(=O)N[C@@H](CC(C)C)C(=O)N[C@H](/C=N/N3CCCC3=O)Cc3ccccc3)oc12
inactive: inhibition [2] 5% | inhibition [3] 5% | outcome [5] | outcome [6] | outcome [7] | outcome [8]
active: growth inhibition [1] 80% | growth inhibition [4] 96%

O=c1cc(NCCCNC2CCOc3c(Cl)cc(Cl)cc32)[nH]c2ccccc12 (stereo not drawn)
inactive: inhibition [2] -7% | inhibition [3] -3% | outcome [5] | outcome [6] | outcome [7] | outcome [8]
active: growth inhibition [1] 88% | growth inhibition [4] 100%

O=c1cc(N2CCNCC2)c(Cl)nn1Cc1ccc(NS(=O)(=O)c2ccc(Oc3ccccc3)cc2)cc1
active: growth inhibition [4] 102%
inactive: growth inhibition [1] -5% | inhibition [2] 3% | inhibition [3] -6% | outcome [5] | outcome [6] | outcome [7] | outcome [8]

COc1cccc(C(NC(=O)c2ccccc2)c2ccc3cccnc3c2O)c1 (stereo not drawn)
inactive: growth inhibition [1] 41% | inhibition [3] 2% | outcome [5] | outcome [6] | outcome [7] | outcome [8]
active: inhibition [2] 52% | growth inhibition [4] 89%

NOCCCCOc1ccc(Br)cc1
active: growth inhibition [4] 99%
inactive: growth inhibition [1] -1% | inhibition [2] 0% | inhibition [3] -2% | outcome [5] | outcome [6] | outcome [7] | outcome [8]

Cc1cnc2cc3c(cc2c1N1CCN(C)CC1)NCC3
inactive: inhibition [2] 12% | inhibition [3] 3% | outcome [5] | outcome [6] | outcome [7] | outcome [8]
active: growth inhibition [1] 69% | growth inhibition [4] 102%

CCN1CCN(c2cc(C)c3cc(NC(=O)c4ccc(OC)c([N+](=O)[O-])c4)ccc3n2)CC1
active: growth inhibition [1] 93% | growth inhibition [4] 100%
inactive: inhibition [2] 25% | inhibition [3] 0% | outcome [5] | outcome [6] | outcome [7] | outcome [8]

NC(=O)c1cc(-c2ccccc2)cc2c(C3CCC(NCc4ccccc4)C3)c[nH]c12 (stereo not drawn)
active: inhibition [2] 99% | growth inhibition [4] 95%
inactive: growth inhibition [1] 30% | inhibition [3] -7% | outcome [5] | outcome [6] | outcome [7] | outcome [8]

O=C(Nc1ccc2c(c1)CCN(C1CCC1)CC2)c1ccc(-n2ccnc2)cn1
active: growth inhibition [4] 92%
inactive: growth inhibition [1] -1% | inhibition [2] 8% | inhibition [3] 0% | outcome [5] | outcome [6] | outcome [7] | outcome [8]

O=S(=O)(Nc1ccc(CCN2CCCCC2CCN2CCCC2)cc1)c1cccc2cccnc12 (stereo not drawn)
active: growth inhibition [4] 100%
inactive: growth inhibition [1] 0% | inhibition [2] 20% | inhibition [3] 1% | outcome [5] | outcome [6] | outcome [7] | outcome [8]

Clc1ccc2c(NCCCCCCCCNc3ccnc4cc(Cl)ccc34)ccnc2c1
inactive: inhibition [2] 2% | inhibition [3] 4% | outcome [5] | outcome [6] | outcome [7] | outcome [8]
active: growth inhibition [1] 96% | growth inhibition [4] 99%

Cc1ccccc1OCC(=O)Nc1ccc(-c2nc3cc4ccccc4cc3[nH]2)cc1
inactive: inhibition [2] 24% | inhibition [3] 2% | outcome [5] | outcome [6] | outcome [7] | outcome [8]
active: growth inhibition [1] 51% | growth inhibition [4] 102%

C=C[C@H]1CN(CCCCCCC)CC[C@H]1CC(O)Cc1ccnc2cc(O)c(OC)cc12 (stereo partly drawn)
active: growth inhibition [1] 59% | growth inhibition [4] 95%
inactive: inhibition [2] 7% | inhibition [3] 1% | outcome [5] | outcome [6] | outcome [7] | outcome [8]

CCOc1cc(C(=O)NCC2CCN(CC3CCCCC3)CC2)ccc1-c1nc2ccc(Cl)cc2[nH]1
inactive: inhibition [2] 14% | inhibition [3] -6% | outcome [5] | outcome [6] | outcome [7] | outcome [8]
active: growth inhibition [1] 59% | growth inhibition [4] 98%

c1cncc(Oc2ccc(Nc3ccnc4cc(-c5cccc(CN6CCOCC6)c5)ccc34)cc2)c1
inactive: inhibition [2] 14% | inhibition [3] 5% | outcome [5] | outcome [6] | outcome [7] | outcome [8]
active: growth inhibition [1] 100% | growth inhibition [4] 101%

c1cncc(Oc2ccc(Nc3ccnc4cc(-c5cccc(CN6CCCCC6)c5)ccc34)cc2)c1
inactive: inhibition [2] 33% | inhibition [3] 4% | outcome [5] | outcome [6] | outcome [7] | outcome [8]
active: growth inhibition [1] 100% | growth inhibition [4] 101%

Cc1[nH]c(C)c(-c2ccc(-c3ccccc3F)nc2)c(=O)c1Cl
active: growth inhibition [1] 97% | growth inhibition [4] 97%
inactive: inhibition [2] 7% | inhibition [3] 6% | outcome [5] | outcome [6] | outcome [7] | outcome [8]

CCc1cn2c3c(cc(C(=O)N[C@@H](Cc4ccccc4)[C@H](O)CNCc4cccc(C)c4)cc13)N(C)S(=O)(=O)CC2
active: growth inhibition [1] 98% | growth inhibition [4] 96%
inactive: inhibition [2] 5% | inhibition [3] 5% | outcome [5] | outcome [6] | outcome [7] | outcome [8]

Fc1cccc(COc2ccc(Nc3ncnc4sc(C#CCNC5CCC5)cc34)cc2Cl)c1
active: growth inhibition [1] 73% | growth inhibition [4] 100%
inactive: inhibition [2] 15% | inhibition [3] 9% | outcome [5] | outcome [6] | outcome [7] | outcome [8]

COc1ccc(-n2cc(CNCCCn3ccnc3)c(-c3cccc(F)c3)n2)cc1
inactive: growth inhibition [1] 17% | inhibition [2] 21% | inhibition [3] 0% | outcome [5] | outcome [6] | outcome [7] | outcome [8]
active: growth inhibition [4] 98%
